High-throughput results: PubChem BioAssay, National Center for Advancing Translational Sciences (NCATS)
Pf Dd2 inh: inhibitors of Plasmodium falciparum Dd2 growth; 120,000 tested, 4.3% active; Potency, µM (doses to about 28.9 µM), inactives show top-dose activity, negative = inhibition, most hits filed as inhibitors; P. falciparum Dd2 growth, SYBR Green, 72 h; active means well fitted inhibition curve with a large enough effect;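 further: plate controls were DMSO vehicle for no effect and reference drug for full effect; nearly all actives have a fitted effect of over 65% in size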
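Infected erythrocytes (Dd2, 0.3% parasitemia, 2.5% hematocrit final) are added to compound in RPMI-1640/Albumax II medium, grown 72 h at 37C in low oxygen, then lysed with saponin/Triton-X containing SYBR Green and read by fluorescence.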
* hit, by the source's call; [ ] = dose if it differs, or a comment. The full list was thinned out, with hits kept by preference. Potency means the concentration at half of the fitted maximal effect.

For COCCNC(=O)CC1=C2CCCCC2NC1=O (stereo not given) the results were Pf Dd2 inh -3%.
Screening Cc1ccc(-n2nc(C(=O)N3CCN(c4cc(C)ccc4C)CC3)c3c4ccccc4n(C)c3c2=O)cc1 returned Pf Dd2 inh 31%.
CC(C)(C)c1ccnc(N[C@H]2CO[C@H]3[C@@H]2OC[C@@H]3NC(=O)NCc2ccccc2)n1 was read as Pf Dd2 inh 5µM*.
`COC(=O)c1ccc(NC(=O)CSc2cn(CC(=O)N3CCCCC3)c3ccccc23)cc1` gave Pf Dd2 inh -9%.
CN1C(=O)C2(CCN(S(=O)(=O)c3ccccc3)C2)c2ccccc21 (stereo not given) was read as Pf Dd2 inh -21%[44.1 µM].
Screening COCC(=O)NC1CCC12CCN(C(=O)c1cnc(C)cn1)CC2 (stereo not given) returned Pf Dd2 inh 20%.
For Cc1ccc(NC(=O)Cn2c(=O)oc3cc(S(=O)(=O)N4CCCC4)ccc32)cc1F the results were Pf Dd2 inh inactive.
`c1cc(-c2ccc3c(c2)OCCCO3)n2nc(C3CCC3)nc2n1` gave Pf Dd2 inh -5%.
Screening CCOc1ccc(-c2cc3nc(C4CCN(C(=O)OC(C)(C)C)CC4)c(C(=O)Nc4ccc(C)c(F)c4)cn3n2)cc1 returned Pf Dd2 inh 7.1µM*.
`CNC(=O)[C@@H]1CN(Cc2ccc(Br)cc2F)C[C@H]1CO` gave Pf Dd2 inh -23%.
`Cc1ccc(-c2nnc(Nc3ccc(O)cc3)c3ccccc23)cc1S(=O)(=O)NCC1CCCO1` (stereo not given) gave Pf Dd2 inh 5µM*.
`CCOCCn1nc(C)cc1C(=O)N[C@H]1[C@H]2CCO[C@H]2[C@@H]1N(C)C` gave Pf Dd2 inh -14%.
Screening CC(C)c1ccc(NC(=O)CSC2=Nc3ccccc3C3=NC(CC(=O)NCc4cccs4)C(=O)N23)cc1 (stereo not given) returned Pf Dd2 inh 12%.
For CCc1ccccc1Nc1sc(C(=O)c2cccc(OC)c2)c(N)c1S(=O)(=O)c1ccccc1 the results were Pf Dd2 inh 11µM*.
COCCCN1CCc2c(n(Cc3ccccc3)n(-c3ccccc3)c2=O)C1 was read as Pf Dd2 inh 11µM*.
Screening COCC(C)NC(=O)C1=CC(c2ccc3c(c2)OCO3)=NS(=O)(=O)N1C (stereo not given) returned Pf Dd2 inh 10%.
CNC(=O)[C@@H]1CN(C(=O)c2cc(C)n(CCOC)c2C)C[C@H]1COC was read as Pf Dd2 inh 8%.
For Cn1nccc1C(=O)N1CC(C(=O)Nc2ccccn2)C2(CCOCC2)C1 (stereo not given) the results were Pf Dd2 inh 7%.
Screening O=C(c1c[nH]c2ncccc12)N1CCN(Cc2ccccc2)CC1 returned Pf Dd2 inh inactive.
Screening N#Cc1ccccc1CN1CCCCCCNC(=O)CC1 returned Pf Dd2 inh -20%.
O=C(NCCC1=CCCCC1)C1CC(=O)N(c2n[nH]c3cccc(F)c23)C1 (stereo not given) was read as Pf Dd2 inh -6%.
Screening COc1ccc(CCNC(=O)Cn2cccc2-c2nc(-c3ccc4c(c3)OCO4)no2)cc1OC returned Pf Dd2 inh 0%.
Screening Cc1ccc(NC(=O)Cn2c(C)cc3nc4n(c(=O)c32)CCCCC4)cc1 returned Pf Dd2 inh -12%.
Screening Cc1ccc([S+](=O)([O-])N2CCC(c3nn(-c4ccc(F)cc4)c(=O)[nH]3)CC2)cc1 returned Pf Dd2 inh 8.9µM*.
Screening CCCS(=O)(=O)N1CC(=O)N(c2cc(C)ccc2C)C(C)(C(=O)NC2CCCCCC2)C1 (stereo not given) returned Pf Dd2 inh -3%.
`COc1cccc(N2CCN(C(=O)c3cccc(-n4c(C)nc5cccnc54)c3)CC2)c1` gave Pf Dd2 inh -7%.
Screening CN(Cc1cc(-c2ccccc2)n[nH]1)C(=O)c1cn(Cc2ccc(F)cc2Cl)nn1 returned Pf Dd2 inh -15%.
Screening Fc1ccc(Cc2noc(-c3nc(-c4ccncc4)no3)n2)cc1 returned Pf Dd2 inh -14%.
`O=C(c1cc(C2CC2)[nH]n1)N1CCC2(CCCN(CC3CCC3)C2=O)C1` (stereo not given) gave Pf Dd2 inh -8%.
Cn1cnc(S(=O)(=O)N2CCCN(C(=O)c3ccncc3)CCNC(=O)CC2c2ccccc2)c1 (stereo not given) was read as Pf Dd2 inh -1%.
`Cc1nn(CC(=O)NC2CC2)c(=O)c2cc3ccccc3n12` gave Pf Dd2 inh -13%.
Screening COc1ccc(-n2nc(C(=O)Nc3ccc(C)cn3)c3c4ccccc4n(C)c3c2=O)cc1Cl returned Pf Dd2 inh 15%.
For Cc1cc(C)cc(NC(=O)N2[C@@H]3CC[C@H]2CC(NC(=O)c2ccc(F)cc2)C3)c1 (stereo not given in full) the results were Pf Dd2 inh -24%.
`O=C(O)c1ccccc1-c1cn(Cc2nnc3ccccn23)nn1` gave Pf Dd2 inh 12%.
C[S+](=O)([O-])N1Cc2ccccc2CC2(CCN(Cc3ccccn3)CC2)C1 was read as Pf Dd2 inh -19%.
For COc1ccc(NC(=O)C2CCN(c3cc(C(F)(F)F)ncn3)CC2)cc1Cl the results were Pf Dd2 inh inactive.
Cc1oc2ncn(CC(C)C)c(=O)c2c1C(=O)NCCCN1CCCCC1 was read as Pf Dd2 inh -10%.
For C#CCN[C@H]1C[C@@H]2c3[nH]c4ccccc4c3C[C@@H](C(=O)OC)N2[C@H](c2ccc(F)cc2)C1 the results were Pf Dd2 inh 13µM*.
`CC(C)NC(=O)C1c2ccccc2C(=O)N(Cc2ccco2)C12CCCCC2` (stereo not given) gave Pf Dd2 inh -15%.
For O=C(Nc1ccc(F)cc1F)N1CCC(CCNC(=O)C2(c3ccccc3)CC2)CC1 the results were Pf Dd2 inh -24%.
Cc1nc2cccnc2n1CC1CCCN(S(=O)(=O)c2ccc3c(c2)CCC3)C1 (stereo not given) was read as Pf Dd2 inh -28%.
`COCCC(=O)N1CCC(C2CCNC2)CC1` (stereo not given) gave Pf Dd2 inh 24%.
For O=C(C1CC1)N1CCC(Cc2nc(C3CCOCC3)no2)CC1 the results were Pf Dd2 inh 74%.
For COc1ccc(C(=O)NCCn2cccc2-c2nc(-c3ccc4c(c3)OCO4)no2)cc1 the results were Pf Dd2 inh -8%.
Cc1ccc(NC(=O)CN2C(=O)CSc3ccc(S(=O)(=O)N4CCCC4)cc32)c(C)c1 was read as Pf Dd2 inh 3%.
Screening COCC(=O)Nc1ccc(-c2noc([C@@H]3CCCN3Cc3ccc(S(C)(=O)=O)cc3)n2)cn1 returned Pf Dd2 inh -26%.
O=C(c1ccnc(Cl)c1)N1CC[C@H]2COC(=O)N2c2cc(F)ccc2C1 was read as Pf Dd2 inh 15%[44.1 µM].
Screening CCOc1ccc(CNC(=O)CCc2cn(CC)c3ccccc23)cc1 returned Pf Dd2 inh -12%.
Cc1ccc(OCCSc2nc3ccc(NC(=O)c4cccs4)cc3s2)cc1 was read as Pf Dd2 inh 1µM*.
`Cc1nc(-c2ccc(F)cc2)n(CC(=O)Nc2cc(C(F)(F)F)ccc2Cl)c(=O)c1CCO` gave Pf Dd2 inh 11µM*.
CCOC(=O)c1ccc(NC(=O)C2CCCN(c3ncnc4onc(C)c34)C2)cc1 (stereo not given) was read as Pf Dd2 inh 7.9µM*.
Cc1ccc(Cl)cc1NC(=O)c1cc(CN2CCCC2)on1 was read as Pf Dd2 inh inactive[5.79 µM].
For CNC(=O)N1CCC(OC2CCN(Cc3ccccc3)CC2)CC1 the results were Pf Dd2 inh -26%.
